Reference: PubChem BioAssay
For part of these data: Results with a measured potency or affinity are listed apart. The source made the active and inactive calls. Unless noted, how the calls were made is not given here.

What was measured:
[1] = antimalarial activity against Dd2 strain (AID 2302;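 active means growth inhibition above 50% at the single 2 µM test dose, taken to imply half-maximal potency below 2 µM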;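 further: 0% = DMSO untreated growth and 100% = chloroquine plus artemisinin killed control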); details: P. falciparum Dd2 in RBCs, LDH growth readout, 72 h; at 2 µM; active compounds read high
[2] = human hepatoma cell viability loss – ATP luminescence, cytotoxicity control for P. falciparum antimalarial project, primary screen (AID 2303;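 active means inhibition above 50%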;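 further: 0% = DMSO wells and 100% = digitonin-killed cells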); details: HepG2 viability, 24-48 h, at 10 µM, active compounds read high
[3] = biological target: L-lactate dehydrogenase (Plasmodium falciparum (isolate CDC / Honduras)) (UniProt Q27743); experiment: PfLDH activity inhibition – cell lysate, 3D7 strain, counter-screen for P. falciparum growth inhibition project (AID 2304);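 further: 0% = vehicle and 100% = reference inhibitor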; details: P. falciparum 3D7 crude extract, LDH APAD/NBT absorbance; at 2 µM; active compounds read high
Chain of L-lactate dehydrogenase (Plasmodium falciparum (isolate CDC / Honduras)) (Q27743 whole entry, looked up): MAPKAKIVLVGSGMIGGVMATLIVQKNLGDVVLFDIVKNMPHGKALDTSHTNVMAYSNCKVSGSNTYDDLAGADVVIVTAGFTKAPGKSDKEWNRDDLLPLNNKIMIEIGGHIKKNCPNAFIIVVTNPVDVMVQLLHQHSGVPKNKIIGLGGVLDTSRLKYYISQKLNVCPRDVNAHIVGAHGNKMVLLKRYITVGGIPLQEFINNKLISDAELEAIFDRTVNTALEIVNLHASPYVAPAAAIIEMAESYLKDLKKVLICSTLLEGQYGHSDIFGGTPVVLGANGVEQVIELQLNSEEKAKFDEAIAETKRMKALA

[4] = inhibition of 3D7 malaria parasite growth – strain 3D7 (AID 2306);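 further: 0% = DMSO wells and 100% = chloroquine plus artemisinin control wells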; details: P. falciparum 3D7 erythrocytic growth, LDH absorbance, 72 h; at 2 µM; active compounds read high
[5] = biological target: Calcium-dependent protein kinase 1 (Plasmodium falciparum (isolate 3D7)) (UniProt P62344); experiment: PfCDPK1 kinase inhibitors, biochemical, TCAMS library (AID 1159585; cut-off not given, nearly all actives have IC50 up to about 0.98 µM;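 further: inhibitors leave more ATP so luminescence rises with inhibition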); details: recombinant PfCDPK1, Kinase-Glo ATP depletion luminescence
Chain of Calcium-dependent protein kinase 1 (Plasmodium falciparum (isolate 3D7)) (P62344 whole entry, looked up): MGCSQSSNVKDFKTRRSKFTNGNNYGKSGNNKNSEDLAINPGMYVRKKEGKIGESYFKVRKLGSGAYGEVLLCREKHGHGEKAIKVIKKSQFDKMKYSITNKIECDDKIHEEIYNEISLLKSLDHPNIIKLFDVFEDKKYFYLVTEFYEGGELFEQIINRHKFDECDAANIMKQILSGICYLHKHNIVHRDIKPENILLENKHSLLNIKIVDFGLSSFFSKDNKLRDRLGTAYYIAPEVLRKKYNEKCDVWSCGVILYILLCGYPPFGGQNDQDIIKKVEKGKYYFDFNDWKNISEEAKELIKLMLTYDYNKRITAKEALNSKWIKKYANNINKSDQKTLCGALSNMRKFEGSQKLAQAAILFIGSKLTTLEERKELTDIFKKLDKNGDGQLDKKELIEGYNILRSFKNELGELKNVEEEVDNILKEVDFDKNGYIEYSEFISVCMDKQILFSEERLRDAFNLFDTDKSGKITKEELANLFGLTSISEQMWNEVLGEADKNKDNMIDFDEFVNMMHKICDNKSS

[6] = biological target: Plasmodium falciparum protein kinase 6 (PK6, PF3D7_1337100) (UniProt Q8IDW1); experiment: PfPK6 kinase inhibitors, biochemical, TCAMS library (AID 1159586); details: recombinant PfPK6, Kinase-Glo ATP depletion luminescence
Chain of Plasmodium falciparum protein kinase 6 (PK6, PF3D7_1337100) (Q8IDW1 1-305): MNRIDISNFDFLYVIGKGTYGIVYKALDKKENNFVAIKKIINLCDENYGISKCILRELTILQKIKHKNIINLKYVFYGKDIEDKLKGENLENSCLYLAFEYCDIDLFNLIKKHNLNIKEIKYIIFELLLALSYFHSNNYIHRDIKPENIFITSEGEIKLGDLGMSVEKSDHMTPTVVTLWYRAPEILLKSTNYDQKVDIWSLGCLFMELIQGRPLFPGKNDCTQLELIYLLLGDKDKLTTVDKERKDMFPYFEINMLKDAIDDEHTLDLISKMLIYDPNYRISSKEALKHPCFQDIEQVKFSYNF

[7] = biological target: Protein kinase 7 (PK7), Plasmodium falciparum 3D7 (PF3D7_0213400) (UniProt Q7YTF7); experiment: inhibition of Plasmodium PK7 catalytic activity – biochemical, TCAMS antimalarial set, Kinase-Glo luminescence (AID 1159587); details: recombinant PfPK7, Kinase-Glo ATP depletion luminescence
Chain of Protein kinase 7 (PK7), Plasmodium falciparum 3D7 (PF3D7_0213400) (Q7YTF7 1-343): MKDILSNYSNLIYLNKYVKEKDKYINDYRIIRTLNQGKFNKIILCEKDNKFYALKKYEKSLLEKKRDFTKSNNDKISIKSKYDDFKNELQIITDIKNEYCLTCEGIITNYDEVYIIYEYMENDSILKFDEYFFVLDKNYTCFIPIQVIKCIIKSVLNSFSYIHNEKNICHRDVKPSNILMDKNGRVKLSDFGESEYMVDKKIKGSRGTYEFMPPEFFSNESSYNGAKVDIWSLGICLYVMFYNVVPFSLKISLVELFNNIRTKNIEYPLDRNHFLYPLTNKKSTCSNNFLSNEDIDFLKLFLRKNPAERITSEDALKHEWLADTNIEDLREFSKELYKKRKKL

[8] = biological target: Calcium-dependent protein kinase 4 (Plasmodium falciparum (isolate 3D7)) (UniProt Q8IBS5); experiment: PfCDPK4 kinase inhibitors, biochemical, TCAMS library (AID 1159588; cut-off not given, nearly all actives have IC50 up to about 0.91 µM); details: recombinant PfCDPK4, Kinase-Glo ATP depletion luminescence
Chain of Calcium-dependent protein kinase 4 (Plasmodium falciparum (isolate 3D7)) (Q8IBS5 whole entry, looked up): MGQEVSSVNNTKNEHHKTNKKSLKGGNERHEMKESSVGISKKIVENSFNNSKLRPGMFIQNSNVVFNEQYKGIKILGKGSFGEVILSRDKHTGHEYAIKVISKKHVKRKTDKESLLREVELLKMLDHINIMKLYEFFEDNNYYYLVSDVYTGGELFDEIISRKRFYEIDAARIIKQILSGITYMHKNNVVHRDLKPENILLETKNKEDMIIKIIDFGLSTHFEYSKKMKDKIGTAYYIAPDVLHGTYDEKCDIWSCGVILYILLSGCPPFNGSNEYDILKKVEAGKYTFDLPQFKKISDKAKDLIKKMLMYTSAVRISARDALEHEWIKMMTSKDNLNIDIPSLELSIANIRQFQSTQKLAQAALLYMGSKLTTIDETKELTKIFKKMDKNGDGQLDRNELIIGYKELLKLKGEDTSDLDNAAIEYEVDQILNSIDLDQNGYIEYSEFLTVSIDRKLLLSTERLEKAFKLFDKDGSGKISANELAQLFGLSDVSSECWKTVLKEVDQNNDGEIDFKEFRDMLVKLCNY

COc1cc2ccccc2cc1CNCCCCCCNCc1cc2ccccc2cc1OC
active: inhibition [2] 98% | growth inhibition [4] 101%
inactive: growth inhibition [1] 24% | inhibition [3] 6% | outcome [5] | outcome [6] | outcome [7] | outcome [8]

CC(C)COc1ccc(Cl)cc1Cc1ccc(-c2nc3c(cnc4ccccc43)[nH]2)o1
active: growth inhibition [4] 87%
inactive: growth inhibition [1] 26% | inhibition [2] 21% | inhibition [3] 1% | outcome [5] | outcome [6] | outcome [7] | outcome [8]

COc1ccc(CN2CCC(NCc3cccc(-n4ccnc4)c3)CC2)cc1
active: growth inhibition [1] 93% | growth inhibition [4] 100%
inactive: inhibition [2] 10% | inhibition [3] -5% | outcome [5] | outcome [6] | outcome [7] | outcome [8]

Cc1nc(C)c(CC(=O)Nc2cccc(-c3cccc(-c4nc5c(C)cccc5[nH]4)c3)c2)s1
inactive: growth inhibition [1] 35% | inhibition [2] 43% | inhibition [3] -6% | outcome [5] | outcome [6] | outcome [7] | outcome [8]
active: growth inhibition [4] 92%

N#Cc1ccc(CN2CCCN(Cc3cccc(NC(=O)c4ccc(Cl)c(Cl)c4)c3)CC2)cc1
active: growth inhibition [4] 95%
inactive: growth inhibition [1] 10% | inhibition [2] 19% | inhibition [3] -1% | outcome [5] | outcome [6] | outcome [7] | outcome [8]

COc1ccc(S(=O)(=O)NC2CCN(CCCOc3ccnc4cc(Cl)ccc34)C2)cc1OC (configuration not stated)
active: growth inhibition [1] 56% | growth inhibition [4] 91%
inactive: inhibition [2] 8% | inhibition [3] 1% | outcome [5] | outcome [6] | outcome [7] | outcome [8]

O=C(NC1CCN(Cc2ccsc2)CC1)c1ccc(-c2cccc(C(F)(F)F)c2)s1
active: growth inhibition [4] 88%
inactive: growth inhibition [1] 3% | inhibition [2] 48% | inhibition [3] -2% | outcome [5] | outcome [6] | outcome [7] | outcome [8]

CC1(C)CCC(C)(C)c2c1ccc(C1CCN(CCCCNC(=O)c3ccc(-c4ccc(C#N)cc4)cc3)CC1)c2OCC(N)=O
active: growth inhibition [1] 100% | inhibition [2] 99% | growth inhibition [4] 102%
inactive: inhibition [3] -3% | outcome [5] | outcome [6] | outcome [7] | outcome [8]

CCc1ccc(CN2CCC(NC(=O)c3cc(-c4ccc(N(C)C)cc4)cs3)C2)cc1 (configuration not stated)
active: growth inhibition [4] 90%
inactive: growth inhibition [1] 7% | inhibition [2] 29% | inhibition [3] 3% | outcome [5] | outcome [6] | outcome [7] | outcome [8]

CCn1c(SCc2ccccc2)nc2c1c(=O)[nH]c(=O)n2C
active: growth inhibition [4] 96%
inactive: growth inhibition [1] 30% | inhibition [2] 1% | inhibition [3] -1% | outcome [5] | outcome [6] | outcome [7] | outcome [8]

c1ccc(CN2CCC(NCc3ccc(-c4ccc(CNCc5cccnc5)cn4)cc3)CC2)cc1
inactive: growth inhibition [1] 13% | inhibition [2] -1% | inhibition [3] -5% | outcome [5] | outcome [6] | outcome [7] | outcome [8]
active: growth inhibition [4] 97%

CN(C)Cc1cccc(CNC(=O)c2sccc2OCc2ccc(Cl)cc2)c1
active: growth inhibition [1] 88% | growth inhibition [4] 90%
inactive: inhibition [2] 7% | inhibition [3] -6% | outcome [5] | outcome [6] | outcome [7] | outcome [8]

O=C1NC(C(=O)Nc2ccccc2)C(c2ccccc2)S1 (configuration not stated)
inactive: inhibition [2] -4% | inhibition [3] -1% | outcome [5] | outcome [6] | outcome [7] | outcome [8]
active: growth inhibition [1] 99% | growth inhibition [4] 95%

NC(N)=Nc1ccc(CCc2ccc(N=C(N)N)cc2)cc1
inactive: inhibition [3] -1% | outcome [5] | outcome [6] | outcome [7] | outcome [8]
active: growth inhibition [1] 95% | inhibition [2] 57% | growth inhibition [4] 96%

CCCCCCNC[C@@H](O)[C@H](Cc1ccccc1)NC(=O)c1cc(NCC)cc(N2CCCCS2(=O)=O)c1
inactive: inhibition [2] 5% | inhibition [3] -5% | outcome [5] | outcome [6] | outcome [7] | outcome [8]
active: growth inhibition [1] 98% | growth inhibition [4] 100%

CN(C)c1ccc(C2(c3ccccc3)N=C(N)N(CCCc3ccccc3)C2=O)cc1 (configuration not stated)
inactive: inhibition [2] 4% | inhibition [3] 0% | outcome [5] | outcome [6] | outcome [7] | outcome [8]
active: growth inhibition [1] 97% | growth inhibition [4] 99%

CN1CCN(c2nc(NCCc3ccc(O)cc3)nc(NCc3ccccc3-c3ccc(C(F)(F)F)cc3)n2)CC1
inactive: inhibition [2] 35% | inhibition [3] 6% | outcome [5] | outcome [6] | outcome [7] | outcome [8]
active: growth inhibition [1] 82% | growth inhibition [4] 90%

CCN(CCCN1CCCCC1)c1cc(C)nc(Nc2cccc(C(F)(F)F)c2)n1
inactive: inhibition [2] 25% | inhibition [3] 5% | outcome [5] | outcome [6] | outcome [7] | outcome [8]
active: growth inhibition [1] 88% | growth inhibition [4] 102%

O=c1cc(NCCCNCc2cc(Cl)cc(Cl)c2OCc2ccc(Cl)cc2)[nH]c2ccccc12
active: growth inhibition [1] 53% | growth inhibition [4] 98%
inactive: inhibition [2] 6% | inhibition [3] 3% | outcome [5] | outcome [6] | outcome [7] | outcome [8]

O=C(NC1CCC(N2CCC(O)(c3ccc(F)cc3)CC2)CC1)c1cc2ccccc2[nH]1 (configuration not stated)
inactive: growth inhibition [1] 8% | inhibition [2] 9% | inhibition [3] -4% | outcome [5] | outcome [6] | outcome [7] | outcome [8]
active: growth inhibition [4] 94%

CCOC(=O)c1cnc2c(OC)cc(OC)c(Cl)c2c1Nc1cccc(C)c1
inactive: growth inhibition [1] 20% | inhibition [2] 0% | inhibition [3] -2% | outcome [5] | outcome [6] | outcome [7] | outcome [8]
active: growth inhibition [4] 95%

O=C(Nc1ccc(Cl)cc1)Nc1cccc(-c2cccc(-c3nc4ccccc4[nH]3)c2)c1
inactive: inhibition [3] 0% | outcome [5] | outcome [6] | outcome [7] | outcome [8]
active: growth inhibition [1] 56% | inhibition [2] 70% | growth inhibition [4] 100%

CCc1c(C(=O)NC2CCC(N3CCC(c4ccccc4OC)CC3)CC2)[nH]c2ccc(Br)cc12 (configuration not stated)
inactive: inhibition [3] -1% | outcome [5] | outcome [6] | outcome [7] | outcome [8]
active: growth inhibition [1] 98% | inhibition [2] 85% | growth inhibition [4] 101%

O=c1cc(NCCCCNCc2cccc(Br)c2)[nH]c2ccccc12
inactive: growth inhibition [1] 19% | inhibition [2] -1% | inhibition [3] 0% | outcome [5] | outcome [6] | outcome [7] | outcome [8]
active: growth inhibition [4] 98%

O=C(Nc1cccc(-c2cccc(-c3nc4ccccc4[nH]3)c2)c1)Nc1ccc2c(c1)OCO2
inactive: inhibition [2] 25% | inhibition [3] -4% | outcome [5] | outcome [6] | outcome [7] | outcome [8]
active: growth inhibition [1] 57% | growth inhibition [4] 101%

Cc1[nH]c(-c2ccc(F)cc2)cc1C(=O)NC1CCN(Cc2ccccc2)CC1
active: growth inhibition [4] 84%
inactive: growth inhibition [1] 9% | inhibition [2] 6% | inhibition [3] -2% | outcome [5] | outcome [6] | outcome [7] | outcome [8]

CC(C)Cn1c(Sc2ccc(C#N)c([N+](=O)[O-])c2)nnc1-c1ccccc1Cl
inactive: growth inhibition [1] 46% | inhibition [2] 18% | inhibition [3] 2% | outcome [5] | outcome [6] | outcome [7] | outcome [8]
active: growth inhibition [4] 93%

CCCCC(=O)Nc1nc2ccc([N+](=O)[O-])cc2s1
inactive: inhibition [2] 9% | inhibition [3] -5% | outcome [5] | outcome [6] | outcome [7] | outcome [8]
active: growth inhibition [1] 69% | growth inhibition [4] 91%

CCCCCN1CCCC(NS(=O)(=O)c2cccc(C(=O)Nc3cccc(C(F)(F)F)c3)c2)C1 (configuration not stated)
inactive: growth inhibition [1] 5% | inhibition [2] 22% | inhibition [3] -2% | outcome [5] | outcome [6] | outcome [7] | outcome [8]
active: growth inhibition [4] 86%

NCC1CCCN1Cc1ccc(-c2ccc(-c3nc4ccc(C(F)(F)F)cc4[nH]3)cc2)cc1 (configuration not stated)
active: growth inhibition [1] 98% | growth inhibition [4] 101%
inactive: inhibition [2] 35% | inhibition [3] 3% | outcome [5] | outcome [6] | outcome [7] | outcome [8]

Cc1ccc(NC(=O)NC2CCN(c3ccnc4cc(Cl)ccc34)C2)cc1 (configuration not stated)
active: growth inhibition [1] 96% | growth inhibition [4] 101%
inactive: inhibition [2] 19% | inhibition [3] 5% | outcome [5] | outcome [6] | outcome [7] | outcome [8]

CCc1ccc(NC(=O)c2ccc(CN3CCCN(Cc4cccc(Cl)c4)CC3)cc2)cc1
inactive: growth inhibition [1] 2% | inhibition [3] 5% | outcome [5] | outcome [6] | outcome [7] | outcome [8]
active: inhibition [2] 50% | growth inhibition [4] 84%

Cn1ccc2c3c(N)nc(N)nc3ccc21
inactive: growth inhibition [1] 17% | inhibition [3] 6% | outcome [5] | outcome [6] | outcome [7] | outcome [8]
active: inhibition [2] 59% | growth inhibition [4] 91%

COc1cc(C(=O)N2CCOC(CCN3CCc4c(c5ccccc5n4C)C3)(c3ccc(Cl)c(Cl)c3)C2)cc(OC)c1OC (configuration not stated)
inactive: inhibition [2] 16% | inhibition [3] -4% | outcome [5] | outcome [6] | outcome [7] | outcome [8]
active: growth inhibition [1] 68% | growth inhibition [4] 87%

O=C(/C=C/c1ccc(Cl)c(Cl)c1)NCCCCCN1CCCN(C(=O)Nc2cccc(C(F)(F)F)c2)CC1
inactive: growth inhibition [1] -2% | inhibition [2] 45% | inhibition [3] 1% | outcome [5] | outcome [6] | outcome [7] | outcome [8]
active: growth inhibition [4] 96%

O=C(/C=C/c1ccc(C(F)(F)F)cc1)NCCCCCN1CCN(C(=O)Nc2ccc(Cl)cc2)CC1
active: growth inhibition [4] 88%
inactive: growth inhibition [1] -4% | inhibition [2] 37% | inhibition [3] -8% | outcome [5] | outcome [6] | outcome [7] | outcome [8]

Cc1ccc(O)c(C(=O)c2cc(C(=O)Nc3ccccc3C)c(=O)n(-c3ccccc3C)c2)c1
active: growth inhibition [1] 81% | growth inhibition [4] 98%
inactive: inhibition [2] -15% | inhibition [3] -8% | outcome [5] | outcome [6] | outcome [7] | outcome [8]

COC(=O)c1cccc(CNCc2ccc(-c3ccc(-c4nc5ccccc5[nH]4)s3)cc2)c1
inactive: inhibition [2] 20% | inhibition [3] 4% | outcome [5] | outcome [6] | outcome [7] | outcome [8]
active: growth inhibition [1] 79% | growth inhibition [4] 100%

COc1ccc(CNCc2ccc(-c3cccc(-c4nc5c(C)cccc5[nH]4)c3)cc2)cc1
inactive: inhibition [3] -7% | outcome [5] | outcome [6] | outcome [7] | outcome [8]
active: growth inhibition [1] 101% | inhibition [2] 69% | growth inhibition [4] 102%
